This note sets out measurements from PubChem BioAssay.

For part of these data: Entries with a potency or affinity are not part of this list. The source made the active and inactive calls.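 The calls were made as follows, unless noted: active = fitted half-maximal concentration within the tested dose range, moderate curve steepness, a statistically real signal drop, and little compound fluorescence or tag-binding interference; inactive = the rest.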

For assay [1], the target named is Cell division control protein 42 homolog (Homo sapiens) (UniProt P60953). Briefly: activated mutant Cdc42 GTP-binding inhibitors, dose response, biochemical, multiplex bead flow cytometry, Bodipy-FL-GTP (AID 1333). For orientation: In flow cytometry, cells or beads pass a laser one at a time.
For assay [2] the target is unchanged. As to the kind of experiment: wildtype Cdc42 GTP-binding inhibitors, dose response, biochemical, multiplex bead flow cytometry, Bodipy-FL-GTP (AID 1334;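 active = fitted half-maximal concentration within the tested range, moderate curve steepness, significant signal drop, and little compound fluorescence or bead-linkage interference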). The following applies: bead-based flow cytometry, Bodipy-FL-GTP binding to GST-Cdc42; at 100 µM (top of the series) unless noted.
For assay [3], the target named is GTPase HRas (Homo sapiens) (UniProt P01112). As to the kind of experiment: inhibitors of GTP binding to wildtype Ras, dose response, biochemical, multiplex bead flow cytometry (AID 1335;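 active = fitted half-maximal concentration within 10 nM to 100 µM, steepness 0.5 to 2, significant signal drop, low assay interference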). Particulars: bead-based flow cytometry, Bodipy-GTP binding to GST-Ras; at 100 µM (top of the series) unless noted.
In assay [4] the test system is Ras-related protein Rab-7a (dog), GTP binding. As to the kind of experiment: Rab7 GTP binding inhibitors, potency, dose response, biochemical, wildtype, multiplex bead flow cytometry (AID 1336; call rule not given here).
Assay [5] concerns the target Ras-related C3 botulinum toxin substrate 1 (Homo sapiens) (UniProt P63000). Briefly: wildtype Rac1 GTP binding inhibitors, dose response, biochemical, multiplex bead flow cytometry (AID 1340;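 active = dose curve with midpoint inside tested range, moderate steepness, plateau gap beyond fit error, low compound glow and bead-link interference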). Particulars: GST-Rac1 beads, Bodipy-FL-GTP binding; at 100 µM (top of the series) unless noted.
Assay [6] concerns the target GTPase HRas (Homo sapiens) (UniProt P01112). As to the kind of experiment: activated Ras mutant GTP binding inhibitors, dose response, biochemical, multiplex bead flow cytometry (AID 1341;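 active = dose-response curve with midpoint inside the tested range, moderate steepness, significant amplitude and little compound fluorescence or bead-attachment interference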;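 also: GST-tagged constitutively activated Ras mutant immobilized on beads and multiplexed with other GTPases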).

Cell division control protein 42 homolog (Homo sapiens), sequence (P60953 whole entry, looked up): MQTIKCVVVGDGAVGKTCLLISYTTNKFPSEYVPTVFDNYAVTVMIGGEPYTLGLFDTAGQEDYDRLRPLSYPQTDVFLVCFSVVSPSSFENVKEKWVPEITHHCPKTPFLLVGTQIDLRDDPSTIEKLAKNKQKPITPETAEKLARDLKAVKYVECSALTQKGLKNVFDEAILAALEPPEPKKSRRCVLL
GTPase HRas (Homo sapiens), sequence (P01112 whole entry, looked up): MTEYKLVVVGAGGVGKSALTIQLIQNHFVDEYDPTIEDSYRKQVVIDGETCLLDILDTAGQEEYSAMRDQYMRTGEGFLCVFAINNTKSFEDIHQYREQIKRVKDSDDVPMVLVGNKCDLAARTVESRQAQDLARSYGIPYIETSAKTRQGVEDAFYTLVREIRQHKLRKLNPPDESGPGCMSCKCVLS

With `Nc1nc(N)c2sc3nc4c(cc3c2n1)CCC4`, the compound was classed as inactive in assay [1], in assay [4] and in assay [6]. The fluorescence, percent of control (lower = inhibition) in assay [2] is 89.1%. Also, the GTP binding, percent of control in assay [3] was 126%. Moreover, the GTP binding signal, raw median fluorescence (lower = inhibition) (MCF (arbitrary fluorescence units)) in assay [5] was determined as 136.

Take `Nc1c(S(=O)(=O)c2ccccc2)c2nc3ccccc3nc2n1/N=C/c1cccc(O)c1`: the call in assay [1], in assay [4] and in assay [6] was inactive. For the same compound, the fluorescence, percent of control (lower = inhibition) in assay [2] was found to be 91.2%. This compound displayed a GTP binding, percent of control in assay [3] of 81.1%. The GTP binding signal, raw median fluorescence (lower = inhibition) (MCF (arbitrary fluorescence units)) in assay [5] is 105.

On to `CCN1C(=O)C(CC(=O)Nc2ccc(F)cc2)N(CCc2ccc(OC)cc2)C1=S` (stereo not given), for which the call in assay [1], in assay [4] and in assay [6] was inactive. Moreover, the fluorescence, percent of control (lower = inhibition) in assay [2] stood at 33.8%. The GTP binding, percent of control in assay [3] was 78.6%. Further, the GTP binding signal, raw median fluorescence (lower = inhibition) (MCF (arbitrary fluorescence units)) in assay [5] amounted to 239.

For `CCOc1nnc(C)c2c(C)n(-c3cccc(Cl)c3)nc12`, the outcome in assay [1], in assay [4] and in assay [6] was inactive. The fluorescence, percent of control (lower = inhibition) in assay [2] is 155%. This compound also showed a GTP binding, percent of control in assay [3] of 168%. For the same compound, the GTP binding signal, raw median fluorescence (lower = inhibition) (MCF (arbitrary fluorescence units)) in assay [5] is 312.

Take `Nc1nn2c(-c3ccccc3)cc(=O)[nH]c2c1N=Nc1ccc(Br)cc1`: the compound was called inactive in assay [1], in assay [4] and in assay [6]. For the same compound, the fluorescence, percent of control (lower = inhibition) in assay [2] came to 27.4%. Moreover, the GTP binding, percent of control in assay [3] was 78.1%. In assay [5], this compound displayed a GTP binding signal, raw median fluorescence (lower = inhibition) (MCF (arbitrary fluorescence units)) of 197.

Turning to `COc1ccc(-c2nn(-c3ccccc3)cc2C(=O)NCCCn2ccnc2)cc1`, the compound was classed as inactive in assay [1], in assay [4] and in assay [6]. Moreover, the fluorescence, percent of control (lower = inhibition) in assay [2] turned out to be 49.1%. In assay [3], this compound came in with a GTP binding, percent of control of 61.1%. This compound also had a GTP binding signal, raw median fluorescence (lower = inhibition) (MCF (arbitrary fluorescence units)) in assay [5] of 202.

As for `CCC(C)(C)NC(=O)c1ccc2c(c1)N(CC(=O)OC)C(=O)C(C)(C)O2`, the compound was called inactive in assay [1], in assay [4] and in assay [6]. Moreover, the fluorescence, percent of control (lower = inhibition) in assay [2] came out at 34.2%. The GTP binding, percent of control in assay [3] worked out at 82.4%. In assay [5], this compound returned a GTP binding signal, raw median fluorescence (lower = inhibition) (MCF (arbitrary fluorescence units)) of 253.

On to `COc1ccc(-n2c(C)cc(/C=C3/SC(=S)N(C)C3=O)c2C)cc1`, for which the call in assay [1], in assay [4] and in assay [6] was inactive. The fluorescence, percent of control (lower = inhibition) in assay [2] came to 76.1%. The compound further displayed a GTP binding, percent of control in assay [3] of 85.8%. The GTP binding signal, raw median fluorescence (lower = inhibition) (MCF (arbitrary fluorescence units)) in assay [5] was found to be 0.

Take `Cc1cc(C(=O)O)sc1CNc1ccc(Cl)cc1`: the outcome in assay [1], in assay [4] and in assay [6] was inactive. For the same compound, the fluorescence, percent of control (lower = inhibition) in assay [2] was 63.1%. Also, in assay [3], the GTP binding, percent of control was determined as 88.6%. For the same compound, in assay [5], the GTP binding signal, raw median fluorescence (lower = inhibition) (MCF (arbitrary fluorescence units)) came out at 34.7.

Take `COc1cc(-c2cc(=O)c3c(O)cc(O)cc3o2)ccc1O`: the result in assay [1], in assay [4] and in assay [6] was inactive. Moreover, in assay [2], the fluorescence, percent of control (lower = inhibition) amounted to 36%. For the same compound, the GTP binding, percent of control in assay [3] was 84.7%. For the same compound, the GTP binding signal, raw median fluorescence (lower = inhibition) (MCF (arbitrary fluorescence units)) in assay [5] came out at 189.

`CCOC(=O)Cn1nnnc1CN(Cc1cccs1)Cc1cc2cc(C)ccc2[nH]c1=O`: the result in assay [1], in assay [4] and in assay [6] was inactive. For the same compound, the fluorescence, percent of control (lower = inhibition) in assay [2] amounted to 98.4%. This compound also returned a GTP binding, percent of control in assay [3] of 178%. The compound further displayed a GTP binding signal, raw median fluorescence (lower = inhibition) (MCF (arbitrary fluorescence units)) in assay [5] of 187.

For `COc1ccc(CNCc2ccc(C(=O)O)s2)cc1`, the compound was called inactive in assay [1], in assay [4] and in assay [6]. Moreover, the fluorescence, percent of control (lower = inhibition) in assay [2] turned out to be 64.9%. The compound further came in with a GTP binding, percent of control in assay [3] of 89.4%. The compound also showed a GTP binding signal, raw median fluorescence (lower = inhibition) (MCF (arbitrary fluorescence units)) in assay [5] of 33.5.

`CCNC(=S)N=Nc1c(O)[nH]c2ccc([N+](=O)[O-])cc12`: the outcome in assay [1], in assay [4] and in assay [6] was inactive. The fluorescence, percent of control (lower = inhibition) in assay [2] came to 32.4%. The GTP binding, percent of control in assay [3] was found to be 72.3%. Further, in assay [5], the GTP binding signal, raw median fluorescence (lower = inhibition) (MCF (arbitrary fluorescence units)) came to 141.

In the case of `Cc1ccc(C(=O)c2ccccc2C(=O)O)cc1`, the result in assay [1], in assay [4] and in assay [6] was inactive. Besides, the fluorescence, percent of control (lower = inhibition) in assay [2] came out at 67.4%. In assay [3], this compound yielded a GTP binding, percent of control of 89.9%. In assay [5], this compound returned a GTP binding signal, raw median fluorescence (lower = inhibition) (MCF (arbitrary fluorescence units)) of 38.5.

For `COc1ccc(C(=O)Nc2cc(Cl)ccc2C(=O)O)cc1`, the outcome in assay [1], in assay [4] and in assay [6] was inactive. The fluorescence, percent of control (lower = inhibition) in assay [2] was found to be 30.8%. This compound showed a GTP binding, percent of control in assay [3] of 75.6%. In assay [5], this compound showed a GTP binding signal, raw median fluorescence (lower = inhibition) (MCF (arbitrary fluorescence units)) of 272.
